Measurements reported in PubChem BioAssay AID1159580 (chemical genetic matrix, 2015).
Several values for one entry are separate records, joined by “and”; a condition that tells them apart may be missing. Identical values can stand only once. The whole screen tested about 5,500 compounds, of which about 2,000 (36%) were called active. About 18% were inconclusive and are not listed. Cut-off read from the data, not from the text of the source: active = normalized growth mostly below about 0.91 (no sharp cut-off); inconclusive = no clear call, values can overlap the other calls; inactive = mostly above about 0.92. The list shows a part of the results.

Assay: chemical genetic growth profiling, strain panel (AID 1159580);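 note: tested at 20 µM; growth read once vehicle control cultures reached saturation at 30 °C; 1 = growth at the plate median or of vehicle wells; lower values mean less growth of the strain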
Details: growth OD

Measured: normalized growth

CCc1cccc2c3c([nH]c12)C(CC)(CC(=O)O)OCC3 (stereo not given)
inactive: S. cerevisiae deletion strains, locus YKL009W, strain mrt4, active compounds read low 0.965 | S. cerevisiae deletion strains, locus YKL068W, active compounds read low 1 | S. cerevisiae deletion strains, locus YKL085W, strain MDH1 (second series), active compounds read low 0.992 | S. cerevisiae deletion strains, locus YKL085W, strain MDH1, active compounds read low 0.992 | S. cerevisiae deletion strains, locus YKL160W, strain elf1, active compounds read low 0.975 | S. cerevisiae deletion strains, locus YKL190W, strain CNB1, active compounds read low 1 | S. cerevisiae deletion strains, locus YKR001C, strain vps1, active compounds read low 0.98 | S. cerevisiae deletion strains, locus YKR026C, strain gcn3, active compounds read low 0.987 | S. cerevisiae deletion strains, locus YKR091W, strain srl3, active compounds read low 0.978 | S. cerevisiae deletion strains, locus YLL001W, strain dnm1, active compounds read low 0.961 | S. cerevisiae deletion strains, locus YLL026W, active compounds read low 0.99 | S. cerevisiae deletion strains, locus YLL041C, strain sdh2, active compounds read low 0.976 | S. cerevisiae deletion strains, locus YLR027C, strain aat2, active compounds read low 0.987 | S. cerevisiae deletion strains, locus YLR039C, strain RIC1, active compounds read low 0.989 | S. cerevisiae deletion strains, locus YLR058C, strain SHM2, active compounds read low 1.01 | S. cerevisiae deletion strains, locus YLR102C, strain apc9, active compounds read low 1 | S. cerevisiae deletion strains, locus YLR113W, strain HOG1, active compounds read low 0.938 | S. cerevisiae deletion strains, locus YLR221C, strain rsa3, active compounds read low 0.993 | S. cerevisiae deletion strains, locus YLR258W, strain gsy2, active compounds read low 0.994 | S. cerevisiae deletion strains, locus YLR262C, strain YPT6 (second series), active compounds read low 0.93 | S. cerevisiae deletion strains, locus YLR262C, strain YPT6, active compounds read low 0.978 | S. cerevisiae deletion strains, locus YLR268W, strain sec22, active compounds read low 1.05 | S. cerevisiae deletion strains, locus YLR320W, strain mms22, active compounds read low 1.01 | S. cerevisiae deletion strains, locus YLR330W, strain CHS5, active compounds read low 1.01 | S. cerevisiae deletion strains, locus YLR342W, strain FKS1 (second series), active compounds read low 1.03 | S. cerevisiae deletion strains, locus YLR342W, strain FKS1, active compounds read low 0.985 | S. cerevisiae deletion strains, locus YLR357W, strain rsc2, active compounds read low 0.918 | S. cerevisiae deletion strains, locus YLR370C, strain arc18, active compounds read low 0.973 | S. cerevisiae deletion strains, locus YLR371W, strain rom2, active compounds read low 0.987 | S. cerevisiae deletion strains, locus YLR384C, strain iki3, active compounds read low 0.967 | S. cerevisiae deletion strains, locus YLR418C, strain cdc73, active compounds read low 0.995 | S. cerevisiae deletion strains, locus YML016C, strain PPZ1, active compounds read low 1 | S. cerevisiae deletion strains, locus YML032C, strain rad52, active compounds read low 1.01 | S. cerevisiae deletion strains, locus YML120C, strain ndi1, active compounds read low 0.977 | S. cerevisiae deletion strains, locus YML124C, strain tub3, active compounds read low 1 | S. cerevisiae deletion strains, locus YMR058W, strain fet3, active compounds read low 0.993 | S. cerevisiae deletion strains, locus YMR078C, strain ctf18, active compounds read low 1 | S. cerevisiae deletion strains, locus YMR125W, strain sto1, active compounds read low 0.924 | S. cerevisiae deletion strains, locus YMR129W, active compounds read low 0.972 | S. cerevisiae deletion strains, locus YMR205C, strain PFK2, active compounds read low 0.98 | S. cerevisiae deletion strains, locus YMR223W, strain ubp8, active compounds read low 0.99 | S. cerevisiae deletion strains, locus YMR231W, strain pep5, active compounds read low 0.967 | S. cerevisiae deletion strains, locus YMR263W, strain SAP30, active compounds read low 1.01 and 1 | S. cerevisiae deletion strains, locus YMR307W, strain GAS1, active compounds read low 0.923 and 1.01 | S. cerevisiae deletion strains, locus YNL067W, strain RPL9B, active compounds read low 1.02 | S. cerevisiae deletion strains, locus YNL071W, strain lat1, active compounds read low 0.988 | S. cerevisiae deletion strains, locus YNL128W, strain TEP1, active compounds read low 1.01 | S. cerevisiae deletion strains, locus YNL153C, strain GIM3, active compounds read low 1.02 | S. cerevisiae deletion strains, locus YNL175C, strain NOP13, active compounds read low 0.994 | S. cerevisiae deletion strains, locus YNL183C, strain NPR1, active compounds read low 0.93 | S. cerevisiae deletion strains, locus YNL197C, strain WHI3, active compounds read low 0.954 | S. cerevisiae deletion strains, locus YNL209W, strain ssb2, active compounds read low 0.972 | S. cerevisiae deletion strains, locus YNL224C, strain SQS1, active compounds read low 0.987 | S. cerevisiae deletion strains, locus YNL233W, strain BNI4, active compounds read low 1.01 | S. cerevisiae deletion strains, locus YNL248C, strain rpa49, active compounds read low 0.981 | S. cerevisiae deletion strains, locus YNL250W, strain rad50, active compounds read low 0.992 | S. cerevisiae deletion strains, locus YNL271C, strain bni1, active compounds read low 1.01 | S. cerevisiae deletion strains, locus YNL298W, strain CLA4, active compounds read low 0.984 | S. cerevisiae deletion strains, locus YNL307C, strain MCK1, active compounds read low 1 | S. cerevisiae deletion strains, locus YNL322C, strain KRE1 (second series), active compounds read low 0.965 | S. cerevisiae deletion strains, locus YNL322C, strain KRE1, active compounds read low 1 | S. cerevisiae deletion strains, locus YNR049C, strain mso1, active compounds read low 0.963 | S. cerevisiae deletion strains, locus YNR052C, strain pop2, active compounds read low 1.01 | S. cerevisiae deletion strains, locus YOL006C, strain TOP1, active compounds read low 1.08 | S. cerevisiae deletion strains, locus YOL012C, strain htz1 0.943 | S. cerevisiae deletion strains, locus YOL147C, strain pex11, active compounds read low 1 | S. cerevisiae deletion strains, locus YOR001W, strain rrp6, active compounds read low 0.949 | S. cerevisiae deletion strains, locus YOR061W, strain CKA2, active compounds read low 1.01 | S. cerevisiae deletion strains, locus YOR069W, strain VPS5, active compounds read low 1 | S. cerevisiae deletion strains, locus YOR070C, strain gyp1, active compounds read low 0.981 | S. cerevisiae deletion strains, locus YOR080W, strain dia2, active compounds read low 0.972 | S. cerevisiae deletion strains, locus YOR083W, strain WHI5 (second series), active compounds read low 0.978 | S. cerevisiae deletion strains, locus YOR083W, strain WHI5, active compounds read low 0.987 | S. cerevisiae deletion strains, locus YOR106W, strain vam3, active compounds read low 0.969 | S. cerevisiae deletion strains, locus YOR136W, strain idh2, active compounds read low 0.998 | S. cerevisiae deletion strains, locus YOR144C, strain elg1, active compounds read low 1 | S. cerevisiae deletion strains, locus YOR184W, strain ser1, active compounds read low 1.01 | S. cerevisiae deletion strains, locus YOR231W, strain MKK1, active compounds read low 0.986 | S. cerevisiae deletion strains, locus YOR265W, strain rbl2, active compounds read low 1 | S. cerevisiae deletion strains, locus YOR270C, strain vph1, active compounds read low 0.969 | S. cerevisiae deletion strains, locus YOR290C, strain snf2, active compounds read low 1 | S. cerevisiae deletion strains, locus YOR316C, strain cot1, active compounds read low 1 | S. cerevisiae deletion strains, locus YPL051W, strain arl3, active compounds read low 0.994 | S. cerevisiae deletion strains, locus YPL055C, strain LGE1, active compounds read low 0.989 | S. cerevisiae deletion strains, locus YPL078C, strain atp4, active compounds read low 0.963 | S. cerevisiae deletion strains, locus YPL106C, strain sse1, active compounds read low 1.03 | S. cerevisiae deletion strains, locus YPL240C, strain hsp82, active compounds read low 0.976 | S. cerevisiae deletion strains, locus YPL241C, strain CIN2, active compounds read low 1.01 | S. cerevisiae deletion strains, locus YPL256C, strain CLN2, active compounds read low 0.981 | S. cerevisiae deletion strains, locus YPR119W, strain clb2, active compounds read low 1.01 | S. cerevisiae deletion strains, locus YPR141C, strain kar3, active compounds read low 1 | S. cerevisiae deletion strains, locus YPR163C, strain tif3, active compounds read low 1.01 | S. cerevisiae deletion strains, locus YPR167C, strain met16, active compounds read low 1.01 | S. cerevisiae deletion strains, strain wtn01, active compounds read low 0.994 | S. cerevisiae strains, strain wild type, active compounds read low 0.999
